According to PubChem BioAssay (NCATS):
Records with an inconclusive call do not appear. The source made the active and inactive calls. The call rests on the fitted dose curve; in most records, active means well fitted inhibition curve with a large enough effect; inconclusive means small, poorly fitted or top-dose-only effect; inactive means flat fitted curve, though single readings scatter.

Assays:
Experiment in all cases: qHTS profiling for inhibitors of Plasmodium falciparum proliferation (AID 504749); further: nearly all actives have a fitted effect of over 60% in size
Conditions in all cases: P. falciparum in erythrocytes, SYBR Green DNA, 72 h; series mostly up to 28.7 µM
CP262 = tested on: CP262
Method in brief: (§1)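 Quantitative HTS: compounds pinned into medium, infected erythrocytes added (0.3% parasitemia, 2.5% hematocrit), 72 h culture at 37 C under 5% CO2. Saponin/Triton lysis with SYBR Green I, overnight RT, then fluorescence read.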

CP265 = tested on: CP265
Method in brief: as §1

CP266 = tested on: CP266
Method in brief: as §1

CP268 = tested on: CP268
Method in brief: as §1

CP269 = tested on: CP269
Method in brief: as §1

CP286 = tested on: CP286
Method in brief: as §1

CP291 = tested on: CP291
Method in brief: as §1

CP297 = tested on: CP297
Method in brief: as §1

CP305 = tested on: CP305
Method in brief: as §1

CP315 = tested on: CP315
Method in brief: as §1

CP325 = tested on: CP325
Method in brief: as §1

CP329 = tested on: CP329
Method in brief: as §1

CP335 = tested on: CP335
Method in brief: as §1

DFO2036 = tested on: DFO2036
Method in brief: as §1

DIV14 = tested on: DIV14
Method in brief: as §1

DIV17 = tested on: DIV17
Method in brief: as §1

DIV30 = tested on: DIV30
Method in brief: as §1

Dd2 = tested on: Dd2
Method in brief: as §1

ECU = tested on: ECU
Method in brief: as §1

FAB9 = tested on: FAB9
Method in brief: as §1

GB4 = tested on: GB4
Method in brief: as §1

HB3 = tested on: HB3
Method in brief: as §1

ICS = tested on: ICS
Method in brief: as §1

JCK = tested on: JCK
Method in brief: as §1

N140 = tested on: N140
Method in brief: as §1

P93_24 = tested on: P93_24
Method in brief: as §1

P94_40 = tested on: P94_40
Method in brief: as §1

PAD = tested on: PAD
Method in brief: as §1

PC15 = tested on: PC15
Method in brief: as §1

PC26 = tested on: PC26
Method in brief: as §1

PC49 = tested on: PC49
Method in brief: as §1

SC27B = tested on: SC27B
Method in brief: as §1

TAB109 = tested on: TAB109
Method in brief: as §1

TAB113 = tested on: TAB113
Method in brief: as §1

TAB165 = tested on: TAB165
Method in brief: as §1

Measured: Potency

CN1[C@@H]2CC(OC(=O)[C@@H](CO)c3ccccc3)C[C@@H]1[C@H]1O[C@H]12 (stereo not given in full)
inactive: all assays above
